Experimental data published in ChEMBL document CHEMBL4513216, “Probing the Open Global Health Chemical Diversity Library for Multistage-Active Starting Points for Next-Generation Antimalarials” (ACS Infect Dis, 2020).
Among all 69,000 compounds or so, about 8,600 (12%) showed an effect of 50% or more. The full list was thinned out, with strong results kept by preference.

system: Plasmodium berghei; test: Screen against P. berghei liver stage (PbLuc), transformed with Luciferase, at 10uM; type: functional, HepG2; details: tested at 10 uM

Row | Compound | INHIBITION [%]
1 | CN(CCSc1ccccc1)C(=O)C(c1cccnc1)N1CCOCC1 (stereo unspecified) | 19.4
2 | O=C(C1CCOCC1)N1CCO[C@H]2[C@H](OCC3CC3)CC[C@@H]21 | -37.4
3 | COc1ncccc1NC(=O)NCC1CC1 | 12.2
4 | CCNc1ccnc(NCC2(N(C)C)CCOCC2)n1 | 39
5 | O=S(=O)(C1CC1)N1CCO[C@H]2[C@H](OCCN3CCCC3)CC[C@@H]21 | -9.67
6 | Cc1nn(C)c(Oc2cccc(F)c2)c1NC(=O)C1CCOCC1 | 62.9
7 | O=C1[C@H]2CN(c3ncccn3)C[C@H]2CN1Cc1ccncc1 | 4.71
8 | COCc1nc(C(=O)NS(=O)(=O)c2ccc(Cl)cc2F)cs1 | -64.25
9 | CC(=O)Nc1nc(C)c(S(=O)(=O)NCCc2ccccn2)s1 | -1.85
10 | COCCO[C@H]1CCN(C(=O)c2ccco2)[C@H]1Cc1cnn(C)c1 | -22.5
11 | CCc1nc2n(n1)CC(NCc1nc(C)ccc1O)CC2 (stereo unspecified) | -15
12 | O=C(c1ccoc1)N(Cc1ccccn1)C1CC1 | -0.87
13 | COCCN1C(=O)[C@]2(CC[C@@H]3CN(C(=O)NC(C)C)C[C@@H]32)N=C1C | 57.1
14 | OCc1csc(N2CCN(Cc3cccc(F)c3)CC2)n1 | 28.7
15 | O=C(O)c1c(NC2CCC2)ncc2c1CCN(C1CCOC1)C2 (stereo unspecified) | 11.3
16 | CC(C)CN1CC(C(=O)NCc2cccnc2-n2cccn2)CC1=O (stereo unspecified) | 19.5

Row | Compound | INHIBITION [%]
17 | CC1CN(C)CCN1C(=O)c1ccn(-c2cccc(Cl)c2)n1 (stereo unspecified) | 10
18 | CC(C)COC(C)C(=O)NCc1ccc(F)cc1 (stereo unspecified) | -27.8
19 | CS(=O)(=O)N1C[C@H]2CCC[C@@]2(COc2ccccn2)C1 | 33
20 | O=C(c1cccnc1O)N1CCN(Cc2ccccc2F)CC1 | 54.1
21 | CC(C)(C)c1ncc(CNCC2CCCn3ccnc32)s1 (stereo unspecified) | -7.66
22 | CNC(=O)[C@H]1C[C@H]2CN(C(=O)Nc3ccc(F)cc3)C[C@@H]1O2 | 13.4
23 | CCC(CO)NCc1ccc(-c2ccc(Cl)cc2)o1 (stereo unspecified) | 17.7
24 | CCn1cc(-c2cc(C(F)F)n3nc(CC(=O)O)nc3n2)cn1 | 53
25 | Cc1ccoc1C(=O)NCCS(=O)(=O)N1CCSCC1 | 4.52
26 | CC(CCc1ccc(O)cc1)NC1CCN(S(C)(=O)=O)CC1 (stereo unspecified) | 55.5
27 | CC(=O)N1CC2(CCN(C(=O)C3CC3)CC2)c2cc(C)ccc21 | 84.5
28 | CCSc1ncc(CN2CCN(c3ncc(C)c(N)n3)CC2)cn1 | -37.7
29 | O=C([C@@H]1CCO[C@@H]2CCN(CC3CC3)C[C@H]21)N1CCCC1 | 57.5
30 | CS(=O)(=O)N1C[C@@H]2COC[C@@H](CC(=O)N3CCCCO3)[C@@H]2C1 | 28.2
31 | CNc1cc2c(nn1)CCN(C(=O)c1cc(C)no1)C2 | -65.3
